S-ASM inh: inhibitors of human secretory acid sphingomyelinase. placental ASM, HMU-PC fluorogenic substrate, 60 min. Potency, µM (highest dose often 57.5 µM), hits mostly inhibitors. 340,000 compounds, 0.006% hits
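Human placenta-derived ASM preincubated with compound 10 min at room temperature, then reacted with 9 uM (final) fluorogenic HMU-PC substrate for 60 min at 37 C. Stop solution raises pH to 10; fluorescence read at Ex 386/Em 447 nm.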
Giardia kill: kills Giardia lamblia | Giardia lamblia trophozoite viability | activity change, % at 7.66 µM, hits read low | 340,000 compounds, 0.15% hits; in the data active means activity change below about -80%; inconclusive means between about -30% and that limit;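 further: parasites exposed to compound for two days anaerobically before the ATP read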
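Compounds were tested on trophozoites seeded at 100 cells/well and held 48 hrs at 37 deg C anaerobically. An ATP-based luminescent kit measured the remaining live cells.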
KB-V1 MDR tox: kills drug-selected multidrug resistant KB-V1 cells | Potency, µM (series often up to 46.1 µM), actives largely listed as cytotoxic | KB-V1 MDR cells viability, CellTiter-Glo, 72 h | 400,000 compounds, 3.4% hits; further: nearly all actives have a fitted effect of over 60% in size
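qHTS viability screen in drug-selected KB-V1 MDR cells: 72 h compound treatment at 37 degrees C, ATP luminescence end point.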
KB-3-1 cytotox: KB-3-1 parental cell cytotoxicity | Potency, µM (top dose mostly 46.1 µM), hits mostly cytotoxic | KB-3-1 viability, CellTiter-Glo ATP luminescence, 72 h | AID 1347075 | 400,000 compounds, 1.4% hits; further: nearly all actives have a fitted effect of over 60% in size
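Cells are dispensed, compounds pinned in, plates held at 37 °C for 72 h, then CellTiter-Glo is added and luminescence read after 10 minutes. Cell line: parental KB-3-1 in phenol-red-free DMEM, 10% FBS.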
MCF10A rerep: DNA re-replication induction in MCF 10a cells; MCF 10A DNA re-replication, Hoechst nuclear intensity, 48 h; Potency, µM (series often up to 46.1 µM), actives largely listed as activators; 350,000 compounds, 2.9% hits; further: nearly all actives have a fitted effect of over 50% in size
SW480 rereplic: inducers of DNA re-replication in SW480 colon cancer cells; SW480 DNA re-replication, Hoechst DNA content imaging, 48 h; Potency, µM (titrated, usually from 46.1 µM), hits mostly activators; 340,000 compounds, 1.8% hits; further: nearly all actives have a fitted effect of over 55% in size
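Per well, 250 cells were exposed to pinned compound for 48 hr. Nuclear DNA was visualised with Hoechst (40 min, 37 C) and total object intensity recorded by fluorescence scanning.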
A number is an active result; - = inactive; ? = inconclusive; . = no result given. Hits are enriched below; roughly 6.9% of the tested compounds scored in any of these assays. Unless noted, the call rests on the fitted dose curve; in most records, active means well fitted curve in the direction sought with a large enough effect; inconclusive means small, poorly fitted or top-dose-only effect, or another doubt; inactive means no such curve, though single readings can be large; an effect the other way counts as inactive or inconclusive.

SMILES	S-ASM inh	Giardia kill	KB-V1 MDR tox	KB-3-1 cytotox	MCF10A rerep	SW480 rereplic
Cc1ccc(C)c(N=Nc2ccc(O)c3ncccc23)c1	-	-	?	-	16.4µM	-
CCCc1cnc2c(c1SCC(=O)Nc1ccc(C)c(Cl)c1)c(=O)n(C)c(=O)n2C	.	.	?	-	.	.
CCOc1ccc(N2C(N)=NC(N)=NC2(C)C)cc1	-	-	-	?	7.3µM	-
C=CCN1C(=O)C2C3CC(=O)C(c4ccccc43)C2C1=O (configuration not stated)	-	-	-	-	-	5.2µM
O=C(CCc1nc2cccnc2n1Cc1cccs1)Nc1cccc(C(F)(F)F)c1	.	.	-	-	.	.
O=C(NCc1ccccc1F)Nc1nnc([C@@H]2C[C@H](O)[C@@H](CO)O2)s1	.	.	-	-	.	.
CS/C(N)=N/N=C/c1cc(C)ccc1O	-	?	-	-	-	15µM
CCCC(=NCCc1c(C)[nH]c2ccccc12)C1=C(O)CC(c2ccccc2)CC1=O (configuration not stated)	-	-	5.2µM	7.3µM	1.5µM	6.5µM
O=C(Nc1ccncc1)C1c2ccccc2Oc2ccccc21	-	-	14.6µM	-	-	-
COc1ccc(-c2cc(=O)oc3cc(OC(=O)C4CCCCC4)c(Cl)cc23)cc1	-	?	-	-	11.6µM	11.6µM
O=C(Cn1c2ccccc2c(=O)c2cc([N+](=O)[O-])ccc21)Nc1ccccc1Cl	-	?	-	-	?	16µM
O=S(=O)(Nc1ccc(Cl)cn1)c1ccc(F)cc1	-	-	-	-	-	-
CC1Cc2cc(-c3csc(NC(=O)Cc4cccs4)n3)ccc2N1S(C)(=O)=O (configuration not stated)	-	-	2.6µM	3.3µM	?	-
CC(=O)c1cccc(NC(=O)c2ccccc2N(Cc2ccccc2)S(C)(=O)=O)c1	-	-	-	-	2.3µM	-
Cc1ccc(-n2ccnc(NCCc3ccc(S(N)(=O)=O)cc3)c2=O)c(C)c1	.	.	-	-	.	.
Cc1ccc(Cn2nc(C)c(NC(=O)CCCn3nc(C)c([N+](=O)[O-])c3C)c2C)cc1	-	-	9.2µM	-	-	-
O=C(/C=C/c1ccccc1)NC(=O)c1ccccc1O	-	-	-	-	-	-
COc1ccccc1CN1COc2ccc3c(C)cc(=O)oc3c2C1	.	.	?	-	.	.
CCN1CCSc2ccc(C(=O)NC(C)c3ccccc3)cc21 (configuration not stated)	.	.	-	-	.	.
COc1ccc(C(=O)Nc2ccc(C(=O)Nc3nccs3)cc2)cc1[N+](=O)[O-]	-	-	-	?	-	10.3µM
CCc1ccc(-c2nc(CN3CCC(C(=O)N4CCN(c5ccccc5)CC4)CC3)c(C)o2)cc1	-	-	8.2µM	-	?	?
O=C(COC(=O)c1ccccc1)NC1CCCCCC1	-	-	-	-	-	-
CC1CCN(C(=O)CSc2ccc(-c3ccc(F)cc3)nn2)CC1	-	-	16.4µM	?	-	-
C=CCNc1sc(C(=O)c2ccc(C)cc2)c(N)c1C#N	-	-	-	-	?	-
COc1ccc2[nH]cc(CCNC(=O)c3ccc4ccccc4n3)c2c1	-	-	-	-	15µM	-
SMILES	S-ASM inh	Giardia kill	KB-V1 MDR tox	KB-3-1 cytotox	MCF10A rerep	SW480 rereplic
CCOc1cccc(C(=O)Nc2cccc(-c3nnc(-c4ccccc4)o3)c2)c1	-	-	-	-	?	?
Cc1cnc(C(=O)O)c[n+]1[O-]	.	.	.	.	-	-
N#C/C(=C(/O)COc1ccccc1)c1nc2ccccc2s1	-	-	-	?	?	?
O=C(Cc1cccs1)Nc1nc(-c2ccc(F)cc2F)cs1	-	-	?	23µM	?	?
O=C(Cc1cccs1)N/N=C\c1ccc([N+](=O)[O-])s1	-	-85.0	-	-	?	-
O=C(CNC1=NCCS1)c1c[nH]c2ccccc12	.	.	-	?	.	.
N=C1SCC(=O)N1/N=C/c1ccccc1	-	-	6.5µM	7.3µM	-	?
Cc1ccc(C2(CCNCc3ccc(N(C)C)cc3)CCOC(C(C)C)C2)cc1 (configuration not stated)	-	-	?	?	?	?
